Five molecules from PubChem BioAssay can be followed below.

SMILES strings stand for the structures. Records with an inconclusive call do not appear. Calls of active or inactive are those of the source.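 The calls were made as follows, unless noted: active = differentiation response of at least 50%, scaled between solvent and reference control, from cells with both markers; inactive = the rest.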

A short description of assay [1]: rapamycin-like changes in RPL19A-GFP expression – cell-based, S. cerevisiae, multiplex flow cytometry, primary screen (AID 1862; in the data active = percent of DMSO control GFP below about 86%;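 also: lower values mimic rapamycin by blocking the RPL19A rise seen in DMSO cells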). Particulars: S. cerevisiae RPL19A-GFP strain, flow cytometry fluorescence, 3 h; at 10 µM; stronger effect = lower value. Background: A flow cytometer gives signals particle by particle.
Assay [2] is described as follows: TOR pathway GLN3 branch reporter MEP2-GFP changes – S. cerevisiae, multiplex flow cytometry, primary screen (AID 1867;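 active = GFP response, as percent of the DMSO control, above the screen-wide mean plus 3 SD, about 139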;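 also: median GFP channel fluorescence of barcode-gated MEP2-GFP cells measured by flow cytometry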). Particulars: S. cerevisiae MEP2-GFP strain, 3 h, at 10 µM, stronger effect = higher value, 100% means same as DMSO wells.
A short description of assay [3]: TOR pathway RTG branch CIT2 reporter changes – S. cerevisiae, GFP fusion, multiplex flow cytometry, primary screen (AID 1870;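 active = percent response above a set limit, the screen-wide mean plus 3 SD, cut at about 130% in these data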;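 also: barcoded CIT2-GFP strain pooled with four other GFP strains with rapamycin as positive control; median GFP fluorescence per well over plate mean of DMSO wells so 100% = DMSO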). To be noted: S. cerevisiae CIT2-GFP expression, 3 h, at 10 µM, stronger effect = higher value.
Assay [4] can be described thus: TOR pathway LAP4-GFP level changes – S. cerevisiae, multiplex flow cytometry, primary screen (AID 1873;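 active = GFP signal, as percent of the solvent control, above the screen mean plus 3 SD, about 149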). Particulars: S. cerevisiae LAP4-GFP expression, 3 h, at 10 µM, stronger effect = higher value.
A short description of assay [5]: yeast AGP1-GFP level changes, GLN3 branch – cell-based, multiplex flow cytometry, S. cerevisiae, primary screen (AID 1887;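 active = GFP signal above the screen-wide mean plus 3 SD, that is over about 124.5% of the solvent control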;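 also: AGP1-GFP fusion strain of S. cerevisiae within a five-strain barcoded multiplex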). To be noted: 3 h, at 10 µM, stronger effect = higher value.
Assay [6] can be described thus: reduced mouse 2C T cell binding to pMHC/ICAM-1 vesicles – MLPCN validation set, flow cytometry, LFA-1/ICAM-1 modulator project, pilot screen (AID 2523;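 active = response below a set limit, under 55% cells CD8-positive and vesicle-bound, and CD8 cells' 90th-percentile brightness under 279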;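 as to vesicle binding response: mean PE anti-B7-1 fluorescence of CD8+ cells relative to row control; 100% = QL9-loaded vesicles with DMSO vehicle in the same plate row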). To be noted: 2C mouse CD8+ T cells, at 7 µM, stronger effect = lower value; double positive events: measured here: CD8+/vesicle+ event percentage.
For assay [7], the target named is Integrin beta-1 (Homo sapiens) + Integrin alpha-4 (Homo sapiens) (UniProt P13612+P05556). In words: alpha4beta1 integrin LIBS antibody binding reduction – U937 cells, HUTS-21 mAb, flow cytometry, validation set, VLA-4 allosteric modulator project, pilot screen (AID 2674;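 active = inhibition above 50%, about 3 SD of the validation set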;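 also: antibody binding induced by the VLA-4 ligand LDV present at three times its Kd; 0% = LDV ligand with antibody and no compound and 100% = antibody without LDV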). Particulars: HUTS-21 LIBS mAb binding, at 6.7 µM, stronger effect = higher value, binding induced by LDV ligand.

Assay [8] is described as follows: calorie-restriction mimetic ROS inhibitors, yeast – validation compound set, pilot screen (AID 2706;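 active = superoxide response below 65% of plate, a cut near 3 SD across the whole screen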;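 also: yeast exposed to compound for one week at 30 degrees C before staining; 100% = mean of all compound wells on the same plate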). Particulars: S. cerevisiae aging, superoxide DHE fluorescence; at 10 µM, stronger effect = lower value.
In assay [9] the target is Beta-adrenergic receptor kinase 1 (Homo sapiens) (UniProt P25098). The experiment in a line: GRK2 binders displacing RNA aptamer, biochemical, validation, human GRK2, bead flow cytometry (AID 488806;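 active = aptamer binding inhibition above 30%, about 3 SD of noise from non-fluorescent compounds; inactive = inhibition at or below 30%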). To be noted: bead-bound GRK2, FAM-aptamer displacement, at 10 µM, stronger effect = higher value.
Assay [10] addresses AP-2 complex subunit beta (Homo sapiens) (UniProt P63010). In words: beta-arrestin/AP2 interaction blockers – biochemical, validation set, GST-AP2 beads, flow cytometry, pilot screen (AID 504541;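 active = inhibition above 54%, about 3 SD of non-fluorescent compounds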;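 also: AP2 carries R879A mutation and is captured from E. coli lysate; bead-bound FITC arrestin peptide fluorescence measuring arrestin peptide binding to AP2; 0% = DMSO wells and 100% = excess unlabeled arrestin peptide control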). Particulars: FITC arrestin peptide, at 10 µM, stronger effect = higher value, AP2 beta2 appendage fragment, R879A mutant.
Assay [11] in a line: cytosolic pH regulators acting via V-ATPase – S. cerevisiae, pHLuorin, HTS validation (AID 504600; in the data active = response above about 15%;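 also: plate controls were DMSO for no effect and reference compound for full effect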). Particulars: V-ATPase proton transport, at 10 µM, stronger effect = higher value.
Assay [12] deals with anti-desmoglein-3 scFv antibody binding to human DSG3. The experiment in a line: blockers of pathogenic pemphigus antibody–desmoglein-3 binding – biochemical, validation compound set, bead-based, flow cytometry, pilot screen (AID 588368;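 active = binding below the plate cutoff, the plate median minus 3 SD, with a reading above zero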;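 also: signal is the median channel fluorescence of bead-bound GFP antibody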). To be noted: Protein G beads, DSG3-Fc, scFv-GFP binding, at 10 µM, stronger effect = lower value.
The nature of assay [13]: Nile Red efflux blockade in pump-expressing yeast – validation compound set, multiplex, phenotypic, pilot screen (AID 588506;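 active = efflux inhibition above 0.42, the validation set average plus 4 SD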;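 also: Nile Red retained in cells so higher fluorescence means more efflux inhibition; 0 = negative control wells and 1 = enniatin B 25 µM full block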). Particulars: S. cerevisiae pump-expressing triplex, Nile Red efflux flow cytometry; at 10 µM; stronger effect = higher value; the pumps come from Candida albicans.
Assay [14] addresses ATP-binding cassette sub-family B member 6 (Homo sapiens) (UniProt Q9NP58). The experiment in a line: blockers of ABCB6-driven porphyrin uptake – K562-ABCB6 cells, flow cytometry, validation set, pilot screen (AID 588550;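 active = inhibition above the screen-wide mean plus 3 SD, about 51%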;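 also: 0% = DMSO wells and 100% = benzethonium chloride 70 µM positive control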). Particulars: K562-ABCB6 porphyrin accumulation, 1 h, at 10 µM, stronger effect = higher value.
Assay [15] is described as follows: AML differentiation inducers, ER-HoxA9 marrow cells – cell-based, GFP/MAC1 double positive, flow cytometry, validation set, primary screen (AID 588685).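 Also: compound exposure lasts four days before antibody staining and flow analysis; 0% = DMSO wells and 100% = 5 µM fulvestrant positive control.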 Particulars: stronger effect = higher value, normalized: vehicle 0, fulvestrant 100.
Assay [16] addresses Beta-2 adrenergic receptor (Homo sapiens) (UniProt P07550). The experiment in a line: agonist-induced loss of surface beta2AR – cell-based, FAP fluorogen, flow cytometry, validation set, pilot screen (AID 504459;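 active = percent response above 42, roughly 3 SD of non-fluorescent test compounds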;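 also: agonist-driven loss of surface beta2AR via internalization measured by FAP dye flow cytometry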). Particulars: Am2.2-beta2AR cells, at 10 µM, stronger effect = higher value.

Chain of AP-2 complex subunit beta (Homo sapiens) (P63010 whole entry, looked up, the tested form may be a part, one chain of several): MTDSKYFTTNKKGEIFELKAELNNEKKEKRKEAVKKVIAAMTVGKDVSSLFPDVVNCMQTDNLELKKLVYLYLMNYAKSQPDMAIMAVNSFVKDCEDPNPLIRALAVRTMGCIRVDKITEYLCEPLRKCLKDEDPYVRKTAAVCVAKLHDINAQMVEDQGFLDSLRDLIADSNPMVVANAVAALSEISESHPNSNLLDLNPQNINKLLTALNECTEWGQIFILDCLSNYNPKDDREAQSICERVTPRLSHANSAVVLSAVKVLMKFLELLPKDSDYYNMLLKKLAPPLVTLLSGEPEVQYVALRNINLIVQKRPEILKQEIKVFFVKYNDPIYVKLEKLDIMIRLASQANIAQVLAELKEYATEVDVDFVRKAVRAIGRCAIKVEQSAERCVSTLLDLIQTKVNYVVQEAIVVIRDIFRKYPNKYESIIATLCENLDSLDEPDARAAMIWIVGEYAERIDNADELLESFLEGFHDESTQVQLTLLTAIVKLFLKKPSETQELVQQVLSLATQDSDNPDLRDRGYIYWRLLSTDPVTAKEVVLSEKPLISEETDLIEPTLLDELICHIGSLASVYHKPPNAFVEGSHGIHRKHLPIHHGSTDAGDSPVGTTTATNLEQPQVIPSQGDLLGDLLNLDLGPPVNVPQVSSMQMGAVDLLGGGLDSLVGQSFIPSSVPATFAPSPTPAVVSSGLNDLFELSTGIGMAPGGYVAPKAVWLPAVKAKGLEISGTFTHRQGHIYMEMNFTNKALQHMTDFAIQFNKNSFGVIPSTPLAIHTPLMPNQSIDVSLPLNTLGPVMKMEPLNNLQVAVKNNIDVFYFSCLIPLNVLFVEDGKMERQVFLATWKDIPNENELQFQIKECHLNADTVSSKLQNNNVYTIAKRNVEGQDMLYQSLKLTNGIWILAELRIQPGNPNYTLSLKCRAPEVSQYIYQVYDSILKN
Chain of Beta-adrenergic receptor kinase 1 (Homo sapiens) (P25098 whole entry, looked up): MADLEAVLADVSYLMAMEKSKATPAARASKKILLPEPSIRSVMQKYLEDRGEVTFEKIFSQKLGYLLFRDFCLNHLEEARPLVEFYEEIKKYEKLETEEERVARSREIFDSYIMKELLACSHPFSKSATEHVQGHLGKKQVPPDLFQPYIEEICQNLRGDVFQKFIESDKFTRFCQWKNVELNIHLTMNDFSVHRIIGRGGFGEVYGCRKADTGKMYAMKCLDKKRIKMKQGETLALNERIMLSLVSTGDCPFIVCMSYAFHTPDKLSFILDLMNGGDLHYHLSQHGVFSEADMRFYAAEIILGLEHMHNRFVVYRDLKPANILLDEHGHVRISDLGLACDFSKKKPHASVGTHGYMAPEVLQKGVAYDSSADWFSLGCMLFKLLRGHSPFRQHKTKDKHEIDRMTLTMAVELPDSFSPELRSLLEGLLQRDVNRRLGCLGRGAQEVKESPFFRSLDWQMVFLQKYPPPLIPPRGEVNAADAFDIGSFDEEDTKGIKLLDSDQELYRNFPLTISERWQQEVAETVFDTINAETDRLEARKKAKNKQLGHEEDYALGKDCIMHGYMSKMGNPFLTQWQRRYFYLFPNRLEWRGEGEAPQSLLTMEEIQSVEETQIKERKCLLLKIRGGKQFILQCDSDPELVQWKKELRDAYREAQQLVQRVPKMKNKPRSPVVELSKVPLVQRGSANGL
Chain of ATP-binding cassette sub-family B member 6 (Homo sapiens) (Q9NP58 whole entry, looked up): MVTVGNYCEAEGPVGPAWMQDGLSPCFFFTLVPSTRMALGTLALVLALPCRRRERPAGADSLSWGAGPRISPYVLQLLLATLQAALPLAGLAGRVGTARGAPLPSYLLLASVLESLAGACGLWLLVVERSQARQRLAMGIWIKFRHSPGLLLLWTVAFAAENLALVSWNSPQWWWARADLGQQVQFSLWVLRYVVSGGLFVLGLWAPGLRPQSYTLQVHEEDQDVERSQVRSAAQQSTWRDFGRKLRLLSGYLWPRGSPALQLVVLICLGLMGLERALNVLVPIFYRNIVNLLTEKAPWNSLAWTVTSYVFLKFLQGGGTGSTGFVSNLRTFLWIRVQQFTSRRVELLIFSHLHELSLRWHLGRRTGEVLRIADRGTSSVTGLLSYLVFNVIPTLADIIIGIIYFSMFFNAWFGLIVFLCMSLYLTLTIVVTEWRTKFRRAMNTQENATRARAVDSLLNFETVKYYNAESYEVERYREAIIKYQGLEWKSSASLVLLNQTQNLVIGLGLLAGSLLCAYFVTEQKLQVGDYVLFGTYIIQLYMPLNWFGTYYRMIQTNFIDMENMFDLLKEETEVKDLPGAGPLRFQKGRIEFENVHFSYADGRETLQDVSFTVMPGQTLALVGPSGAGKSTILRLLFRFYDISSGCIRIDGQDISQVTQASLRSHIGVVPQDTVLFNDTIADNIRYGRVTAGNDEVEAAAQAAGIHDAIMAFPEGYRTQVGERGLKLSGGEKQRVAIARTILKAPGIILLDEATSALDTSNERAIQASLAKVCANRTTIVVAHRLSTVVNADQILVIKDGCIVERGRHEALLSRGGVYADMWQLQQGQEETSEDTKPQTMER
Chain of Beta-2 adrenergic receptor (Homo sapiens) (P07550 whole entry, looked up): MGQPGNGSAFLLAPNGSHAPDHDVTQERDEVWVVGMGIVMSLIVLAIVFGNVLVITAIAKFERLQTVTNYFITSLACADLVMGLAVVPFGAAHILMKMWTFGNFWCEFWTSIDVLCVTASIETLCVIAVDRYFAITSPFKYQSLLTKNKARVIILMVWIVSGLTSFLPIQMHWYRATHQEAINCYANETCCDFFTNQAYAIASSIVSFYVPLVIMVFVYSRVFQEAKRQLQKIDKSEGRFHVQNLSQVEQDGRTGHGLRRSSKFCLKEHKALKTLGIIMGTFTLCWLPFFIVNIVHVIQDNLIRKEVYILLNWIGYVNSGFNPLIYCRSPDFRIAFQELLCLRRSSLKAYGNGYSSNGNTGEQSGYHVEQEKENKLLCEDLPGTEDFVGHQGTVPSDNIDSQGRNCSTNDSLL
Chain of Integrin beta-1 (Homo sapiens) + Integrin alpha-4 (Homo sapiens) (P05556 whole entry, looked up): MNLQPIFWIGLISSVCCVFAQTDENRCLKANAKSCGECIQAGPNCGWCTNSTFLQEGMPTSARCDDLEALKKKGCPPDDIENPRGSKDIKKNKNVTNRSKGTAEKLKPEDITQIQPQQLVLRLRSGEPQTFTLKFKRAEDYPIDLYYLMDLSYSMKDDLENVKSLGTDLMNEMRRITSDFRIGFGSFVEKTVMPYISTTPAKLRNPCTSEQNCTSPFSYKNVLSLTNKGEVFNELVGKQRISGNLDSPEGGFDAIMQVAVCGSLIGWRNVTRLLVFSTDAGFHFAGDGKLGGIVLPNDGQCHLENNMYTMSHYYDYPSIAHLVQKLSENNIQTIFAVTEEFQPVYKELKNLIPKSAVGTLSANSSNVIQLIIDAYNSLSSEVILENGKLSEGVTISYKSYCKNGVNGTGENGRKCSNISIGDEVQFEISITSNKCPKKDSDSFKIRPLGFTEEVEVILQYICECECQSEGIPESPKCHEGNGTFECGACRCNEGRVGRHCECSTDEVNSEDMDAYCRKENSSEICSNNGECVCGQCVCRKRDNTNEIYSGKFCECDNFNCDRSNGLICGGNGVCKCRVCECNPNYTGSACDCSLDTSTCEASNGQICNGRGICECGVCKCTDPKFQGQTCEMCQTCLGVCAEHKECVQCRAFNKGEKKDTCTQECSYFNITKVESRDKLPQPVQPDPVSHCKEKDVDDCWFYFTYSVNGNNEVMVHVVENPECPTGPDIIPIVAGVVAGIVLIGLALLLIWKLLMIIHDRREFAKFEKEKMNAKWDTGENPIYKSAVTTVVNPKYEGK
Chain of Integrin beta-1 (Homo sapiens) + Integrin alpha-4 (Homo sapiens) (P13612 whole entry, looked up): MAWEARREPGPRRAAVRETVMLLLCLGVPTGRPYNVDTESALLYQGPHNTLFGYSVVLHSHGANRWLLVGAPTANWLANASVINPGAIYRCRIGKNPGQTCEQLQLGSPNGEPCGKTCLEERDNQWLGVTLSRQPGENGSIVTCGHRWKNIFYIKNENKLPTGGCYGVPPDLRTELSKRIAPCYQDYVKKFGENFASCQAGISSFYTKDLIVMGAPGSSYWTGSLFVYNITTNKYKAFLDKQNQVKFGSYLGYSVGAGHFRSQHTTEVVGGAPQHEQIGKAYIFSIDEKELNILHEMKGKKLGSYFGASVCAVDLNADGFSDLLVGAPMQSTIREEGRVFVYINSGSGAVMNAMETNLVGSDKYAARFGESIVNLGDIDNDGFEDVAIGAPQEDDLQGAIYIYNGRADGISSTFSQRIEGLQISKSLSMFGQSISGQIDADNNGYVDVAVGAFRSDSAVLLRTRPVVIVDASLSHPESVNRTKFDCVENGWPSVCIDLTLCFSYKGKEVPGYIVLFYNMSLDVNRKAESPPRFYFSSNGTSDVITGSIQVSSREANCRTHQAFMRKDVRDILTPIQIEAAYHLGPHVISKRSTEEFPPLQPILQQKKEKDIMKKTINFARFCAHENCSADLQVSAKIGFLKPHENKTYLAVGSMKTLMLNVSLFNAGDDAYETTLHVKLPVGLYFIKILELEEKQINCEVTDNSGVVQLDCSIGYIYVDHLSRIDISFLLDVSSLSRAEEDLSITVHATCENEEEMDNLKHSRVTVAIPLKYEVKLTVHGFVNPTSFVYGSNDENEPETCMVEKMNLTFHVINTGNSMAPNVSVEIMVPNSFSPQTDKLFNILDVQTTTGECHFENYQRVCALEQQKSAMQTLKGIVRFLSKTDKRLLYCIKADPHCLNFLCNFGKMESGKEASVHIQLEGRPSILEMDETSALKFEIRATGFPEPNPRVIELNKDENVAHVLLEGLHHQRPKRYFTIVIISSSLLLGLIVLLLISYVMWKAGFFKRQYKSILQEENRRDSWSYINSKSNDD

Broadly, the inhibition is the drop in the measured response relative to a control, in per cent. In the case of `O=C(CCCN1CC=C(n2c(=O)[nH]c3ccccc32)CC1)c1ccc(F)cc1`, in assay [1], the percent of DMSO control GFP is 98.1% (inactive). The GFP response vs DMSO in [2] was 95.9% (inactive); in [4] it was 93.3% (inactive). In addition, in [3], the percent response of DMSO control is 106% (inactive). Also, the GFP response, % of DMSO in [5] is 97.2% (inactive). The double positive events in assay [6] was found to be 63%. Moreover, the vesicle binding response in [6] is 237% (inactive). Also, the figures for the inhibition in assay [7], in assay [10] and in [14] were 5.36% (inactive), -14.3% (inactive) and 6% (inactive), respectively. Besides, in assay [8], the superoxide response (% of plate) was 97.2% (inactive). Further, in assay [9], the aptamer binding inhibition was -3% (inactive). For the same molecule, the response in assay [11] is -6.07% (inactive). For the same molecule, the binding (% of control) in assay [12] is 104% (inactive). Besides, the efflux inhibition (fraction of control) in assay [13] is -0.05 (inactive). The differentiation response in [15] was -19.6% (inactive).
Turning to `O=C(NCCCCCc1nc2ccccc2[nH]1)c1ccccc1Cl`, the percent of DMSO control GFP in assay [1] was 101% (inactive). Moreover, the GFP response vs DMSO in assay [2] was 107% (inactive); in assay [4] it was 95.9% (inactive). The percent response of DMSO control in assay [3] is 98.6% (inactive). In addition, in assay [5], the GFP response, % of DMSO is 103% (inactive). Besides, in [6], the double positive events amounted to 62.5%. Moreover, the vesicle binding response in assay [6] was 124% (inactive). For the same molecule, the inhibition in assay [7] was -7.79% (inactive); in [14] it was 6% (inactive). Besides, the superoxide response (% of plate) in assay [8] is 102% (inactive). The aptamer binding inhibition in assay [9] is 3% (inactive). Besides, the response in assay [16] was 25.8% (inactive); in [11], -2.36% (inactive). Besides, the binding (% of control) in assay [12] is 109% (inactive). Besides, the efflux inhibition (fraction of control) in [13] was 0.69 (active). The differentiation response in [15] is 10.1% (inactive).
For the molecule `Nc1nc2ccc(OC(F)(F)F)cc2s1`, in assay [1], the percent of DMSO control GFP was 100% (inactive). Besides, the results for the GFP response vs DMSO in assay [2] and in [4] were 99.9% (inactive) and 102% (inactive), respectively. The percent response of DMSO control in [3] was 99.3% (inactive). The GFP response, % of DMSO in assay [5] is 95.1% (inactive). Further, in assay [6], the double positive events is 57.4%. Further, the vesicle binding response in [6] is 21.6% (inactive). Also, the values for the inhibition in [7] and in [14] were -0.31% (inactive) and 3% (inactive), respectively. The superoxide response (% of plate) in assay [8] was 94.9% (inactive). Further, the aptamer binding inhibition in [9] was 4% (inactive). The values for the response in [16] and in [11] were 9.24% (inactive) and 1.08% (inactive), respectively. In addition, the binding (% of control) in [12] is 97.2% (inactive). Further, the efflux inhibition (fraction of control) in [13] was -0.41 (inactive). Further, the differentiation response in assay [15] was 2.69% (inactive).
On to `COc1cc(=O)n(C)c2ccccc12`, for which the percent of DMSO control GFP in assay [1] is 93.5% (inactive). Further, the GFP response vs DMSO in assay [2] is 99.9% (inactive); in assay [4] it was 90.3% (inactive). The percent response of DMSO control in assay [3] was 97.9% (inactive). Also, in assay [5], the GFP response, % of DMSO was 93.7% (inactive). For the same molecule, the double positive events in [6] was determined as 54.6%. For the same molecule, the vesicle binding response in assay [6] is 136% (inactive). Also, the results for the inhibition in assay [7], in assay [10] and in [14] were 7.22% (inactive), 28% (inactive) and 3% (inactive), respectively. The superoxide response (% of plate) in assay [8] was 103% (inactive). For the same molecule, in assay [9], the aptamer binding inhibition was 3% (inactive). The response in assay [11] was 3.71% (inactive). In addition, in assay [12], the binding (% of control) is 96.9% (inactive). The efflux inhibition (fraction of control) in assay [13] was 0.33 (inactive). Moreover, the differentiation response in [15] was -1.82% (inactive).
For `CC1(C(=O)O)CCC(C(=O)NC2CCCCCC2)C1(C)C` (stereo unspecified), in assay [1], the percent of DMSO control GFP was 103% (inactive). In addition, the GFP response vs DMSO is 106% (inactive) in [2] and 110% (inactive) in [4]. The percent response of DMSO control in assay [3] is 93.9% (inactive). For the same molecule, the GFP response, % of DMSO in assay [5] is 100% (inactive). This molecule also came in with a double positive events in assay [6] of 67.7%. Besides, in assay [6], the vesicle binding response is 157% (inactive). Besides, the inhibition was 28.3% (inactive) in assay [7], -8.9% (inactive) in assay [10] and 7% (inactive) in assay [14]. Further, in assay [8], the superoxide response (% of plate) was 99.3% (inactive). In addition, in assay [9], the aptamer binding inhibition is 3% (inactive). For the same molecule, the response in [16] was 10.4% (inactive); in assay [11] it was -1.45% (inactive). In addition, in assay [12], the binding (% of control) was 102% (inactive). Moreover, in [13], the efflux inhibition (fraction of control) was -0.54 (inactive). In addition, the differentiation response in assay [15] is -5.68% (inactive).
